Values joined by “and” are separate entries in the source; they are usually repeats but may differ in a detail not shown here. Equal values may be shown once. This is part of a sample that, as a whole, favours compounds with a hit. Of some 83,000 tested, about 20% had one in any assay.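 Compound tested at a single concentration for 48 hours in 96-well plates; a percent growth value below 10 was scored as active.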 Active and inactive are the calls of the source.

The subject of the assay is MDA-MB-468 breast. Put plainly: NCI-60 one-dose screen, 48 h (100 = growth as untreated, 0 = no growth, -100 = all killed). The note with it: 10 µM unless noted.
Regarding `c1ccc(-c2nnc(-c3ccccn3)s2)nc1`, the growth was 23.5% (inactive).
Then `CC(C)(C)C(=O)/C=C/c1ccc([N+](=O)[O-])cc1`, with 45.5% (inactive); and `O=[N+]([O-])CC(c1ccccc1F)c1c[nH]c2ccccc12` (stereo not given), with 44% (inactive); and `COc1ccc(-c2nc(Nc3ccc(-c4nc5ccccc5[nH]4)cc3)nc(N3CCOCC3)n2)cc1`, with -1.23% (active).
Then `CC1(C)CC(=O)C2=C(C1)N(c1ccc(OC(F)(F)F)cc1)C(N)=C(C#N)C2c1ccc(Br)cc1F` (stereo not given), with 55.7% (inactive); and `CCCCCCCCCCCCCCCCOc1ccccc1NC(=O)CC(C)=O`, with 111% (inactive).
Then `Cc1c(C(=O)/C=C/Nc2c(Cl)cc(S(N)(=O)=O)cc2Cl)sc2nc3ccccc3n12`, with 102% (inactive).
As to `Cc1cc(=O)n2nnc3c4ccccc4ccc3n12`, the growth is 15.5% (inactive).
Then `C=CCn1c(SCC(=O)Nc2ccc(C(=O)/C=C/c3cc(OC)c(OC)c(OC)c3)cc2)nnc1-c1ccc(Cl)cc1`, with 2.35% (active); and `O=C(Nc1nc(-c2ccc(Br)cc2)cs1)c1cc(-c2ccc(Br)cc2)nc2ccc(Cl)cc12`, with 102% (inactive).
Turning to `Oc1ccc2cc(Br)ccc2c1-c1c(O)ccc2cc(Br)ccc12`, the growth was 90.9% (inactive).
The same measure for `CC(C)(C)c1ccc(C(=O)N/N=C/c2ccc(O)cc2O)cc1`: -32.5% (active).
The same measure for `N/N=C(/Cc1ccccc1)NNC(N)=S`: 115% (inactive); for `COc1ccc(-c2cn(-c3ccccc3)c(-c3ccccc3)n2)cc1OC`: 9.76% (active).
The same measure for `CCN(CC)CCCNc1cccc2c(SCc3ccccc3)ccnc12`: 88.3% (inactive); for `Cc1cc(-c2ccccc2)cc(C)n1`: 103% (inactive).
For the compound `CCOC(=O)c1cn2ncnc(Oc3ccc(NC(=O)NCCN4CCN(C)CC4)c(Cl)c3)c2c1C`, the growth is 45.4% (inactive).
The same measure for `CCOc1cccc(/C=N/NC(=O)C(=O)Nc2cccc(C(F)(F)F)c2)c1O`: 1.46% (active).
Then `COc1ccc2c(c1)C(C)Cc1c(ncnc1-n1c(C)nc3ccccc31)N2C` (stereo not given), with 26.2% (inactive); and `O=C1OC(=O)C2C3CC(c4ccccc43)C12` (stereo not given), with 121% (inactive).
Then `COc1ccc(N)cc1C(=O)Nc1cccc(-c2cc(=O)c3c(OC)c(OC)c(OC)cc3o2)c1`, with 55.9% (inactive).
As to `O=C1C[C@H](c2ccccc2)[C@H](c2ccccc2)C1`, the growth was 99.2% (inactive).
On to `COc1cc(C2CC(c3ccccc3)=NN2C=O)ccc1Oc1ccnc2cc(Cl)ccc12` (stereo not given), for which the growth is 16.5% (inactive).
With `CC(O)CNC(Cc1ccccc1)c1ccc2c(c1)OCO2` (stereo not given), the growth is 101% (inactive).
As to `COc1cc(/C=C2/C=C(c3ccccc3)N(CCc3ccc(S(N)(=O)=O)cc3)C2=O)cc(OC)c1OC`, the growth is 94.7% (inactive).
Regarding `C=CCOc1ccc2c(c1)CC[C@@H]1[C@@H]2CC[C@]2(C)C(=O)/C(=N/O)C[C@@H]12`, the growth was 60.8% (inactive).
Then `CN(C)[C@@H]1C(=O)C(C(N)=O)=C(O)[C@@]2(O)C(=O)C3=C(O)c4c(O)cc(CN5CCc6ccccc6C5)c(Cl)c4C[C@H]3C[C@@H]12`, with -46.8% (active); and `Nc1ccc(S(=O)(=O)Nc2ccsc2-c2nc(-c3ccccc3)no2)cc1`, with 43.1% (inactive); and `Clc1cccc(/C=N/Nc2nc(N/N=C/c3cccc(Cl)c3Cl)nc(N3CCCCC3)n2)c1Cl`, with 92.8% (inactive).
As to `COc1ccc(OC)c(-c2nc(SCC(=O)c3ccc(C#N)cc3)[nH]c(=O)c2C#N)c1`, the growth is 94.3% (inactive).
The same measure for `CSc1cnc2ccccc2n1`: 119% (inactive).
With `CNCc1cccc2c1OCCOCCOCCN(CCN1CCOCC1)S(=O)(=O)c1ccc(cc1)-c1cnc(N)c(n1)C(=O)N2`, the growth was 53.9% (inactive).
The same measure for `O=C(Nc1ccccc1O)c1ccc(Oc2cccc(C(=O)Nc3ccccc3O)c2)cc1`: -27.2% (active).
As for `Cc1cc2ccccc2cn1`, the growth was 96.6% (inactive) and 102% (inactive).
Then `CCN(CCCNC(=O)Cc1cc(=O)oc2cc(N(C)C)ccc12)CCNc1ccnc2cc(Cl)ccc12`, with 52% (inactive); and `Clc1ccc(C2=NN(c3ccc(Cl)cc3)C(c3cccc(Nc4ccnc5cc(Cl)ccc45)c3)C2)cc1` (stereo not given), with 78.2% (inactive); and `O=C(O)c1ccccc1Nc1cccc(S(F)(F)(F)(F)F)c1`, with 111% (inactive).
Then `CC/C(=C(\c1ccccc1)c1ccc(OCCNC)cc1)c1ccccc1`, with -97.7% (active); and `O=c1c2cnn(-c3ccccc3)c2n2c(CN3CCOCC3)nnc2n1-c1ccccc1`, with 116% (inactive); and `O=C(Nc1cccc(-n2ccc3c(NC(=O)c4ccccc4)nccc32)c1)Nc1cc(C(F)(F)F)cc(C(F)(F)F)c1`, with 7.42% (active).

The values are drawn from PubChem BioAssay (NCI).
